CYP2C9 act = activators of human CYP2C9. activation factor at 5 µM. actives 1.4% (n = 96,000). recombinant CYP2C9, luciferin-H conversion, luminescence; active compounds read high; factor 1 = untreated enzyme, 0 = blocked. P11712;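 active means activation factor of 2 or more for CYP2C9 at a 5 µM dose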
CYP2C19 act = increases human CYP2C19 enzyme activity | P33261 | recombinant CYP2C19, luciferin-H EGE luminescence; active compounds read high; 0 = fully inhibited enzyme, 1 = untreated enzyme | activation factor at 5 µM | 96,000 tested, under 10 active | AID 1025;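 active means activation factor of at least 2 at 5 µM in the primary screen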
Target sequence (P33261 whole entry, looked up): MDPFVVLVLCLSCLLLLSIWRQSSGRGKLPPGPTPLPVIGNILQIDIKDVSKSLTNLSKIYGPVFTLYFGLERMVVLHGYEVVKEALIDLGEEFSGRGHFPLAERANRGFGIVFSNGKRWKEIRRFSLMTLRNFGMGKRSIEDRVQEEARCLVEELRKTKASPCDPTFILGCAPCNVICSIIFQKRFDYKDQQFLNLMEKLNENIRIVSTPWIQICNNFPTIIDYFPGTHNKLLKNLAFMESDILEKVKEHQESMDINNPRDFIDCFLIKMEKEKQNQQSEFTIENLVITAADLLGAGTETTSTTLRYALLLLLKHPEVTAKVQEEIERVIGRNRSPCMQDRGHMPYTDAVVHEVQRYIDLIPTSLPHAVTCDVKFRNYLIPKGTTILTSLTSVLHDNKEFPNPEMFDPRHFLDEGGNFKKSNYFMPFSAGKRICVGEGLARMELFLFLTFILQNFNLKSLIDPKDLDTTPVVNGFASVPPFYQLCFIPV
D1 allo mod = allosterically modulates the human D1 dopamine receptor | HEK293 D1, CRE-luciferase, dopamine EC30 potentiation; actives deviate in either direction | actives 5.9% (n = 58,000) | B-score at 10 µM;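 active means luminescence count or its row- and column-corrected plate score outside the 99.7% band of the plate's sample wells, on either side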
CYP2C19 inh = human CYP2C19 inhibition; P33261; CYP2C19 Supersomes, luciferin-H EGE luminescence, 30 min; inhibition, % at 5 µM; actives 21% (n = 96,000); AID 778;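 active means CYP2C19 inhibition above a set limit at 5 µM in the primary screen, cut at about 50% in these data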
hDAT+cocaine = human DAT dopamine uptake with cocaine, either direction | Q01959 | LLC-PK1 hDAT cells, [14C]-dopamine uptake with cocaine IC80; actives deviate in either direction | B-score at 10 µM | actives 1.3% (n = 110,000) | AID 449768;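 active means Z score or B-score, a plate-position-corrected score, falls beyond the plate's 99.7% confidence bounds, in either direction; inactive means both scores lie inside the 99.7% bounds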
CYP2C9 inhib = inhibitors of human CYP2C9; P11712; CYP2C9 Supersomes, luciferin-H conversion, luminescence; inhibition, % at 5 µM; actives 20% (n = 96,000); AID 777;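 active means blocking of liver enzyme CYP2C9 beyond about 50% at 5 µM, limit read from the data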
A number is an active result; – = inactive; · = no result given. The list is not random: actives were taken first. Their share in the collection is about 28%.

SMILES	CYP2C9 act	CYP2C19 act	D1 allo mod	CYP2C19 inh	hDAT+cocaine	CYP2C9 inhib
Cc1ccc(S(=O)(=O)Cc2c(C)noc2C)cc1	–	–	·	100	–	–
O=C1NCCc2c1[nH]c1c(Cl)ccc(Cl)c21	2.4	–	–	–	–	–
COc1ccc(/C(O)=C/Sc2nnc(Cc3ccccc3)o2)cc1	–	–	·	–	·	–
CCCCC1=CC2=CC(=O)C(C)(OC(=O)CC)C(=O)C2=CN1c1ccccc1 (stereo not drawn)	·	·	·	·	-2.92	·
C[C@@]12CC(=O)NC1N(C(=O)c1cccc(C(F)(F)F)c1)C(c1ccccc1OC(=O)c1cccc(C(F)(F)F)c1)C2 (stereo partly drawn)	–	–	·	–	–	94.5
CCCOc1ccc(/C(O)=C2\C(=O)C(=O)N(CCCN(C)C)C23C(=O)N(C)c2ccccc23)cc1 (stereo not drawn)	–	–	–	–	·	–
Cc1ccc(NC(=O)CSCC(=O)Nc2ncc3c(n2)CC(c2ccco2)CC3=O)cc1 (stereo not drawn)	–	–	·	–	–	62.2
CNS(=O)(=O)c1cnccc1N1CCN(c2cccc(C(F)(F)F)c2)CC1	–	–	·	77	–	–
O=S(=O)(NC1CCN(Cc2ccccc2)CC1)c1cccc(S(=O)(=O)N2CCOCC2)c1	–	–	–	54	–	–
CCCCN1C(=O)/C(=C2\SC(N3CCCCC3)=NC2=O)c2ccccc21	–	–	–	53	–	90
COc1cc(S(=O)(=O)N(C)C)ccc1Br	3.1	–	·	–	–	–
COCCCn1c(-c2ccco2)nc2ccccc2c1=O	–	–	–	–	–	–
CCN(CC)C(=O)N1CCN(S(=O)(=O)c2ccc(C)c(C)c2)CC1	2.2	–	–	98.0	–	–
CCOc1cc(CNc2ccc3c(c2)OCCO3)cc(Br)c1OCC(N)=O	–	–	·	53	–	86
C=CCc1cccc2cc(C(=O)NC3=C(C#N)CCC3)c(=O)oc12	–	–	·	–	–	–
CC/C(=C1/C(=O)CC(C)(C)C(C(=O)OC)C1=O)N1CCCC1 (stereo not drawn)	–	–	–	–	–	–
Nc1cc2c(cc1C(=O)c1ccccc1)OCCO2	–	–	·	51	–	–
CCOC(=O)c1ccc(NC(=O)c2ccc(NC(=O)c3ccccc3)cc2)cc1	–	–	·	–	–	–
COc1ccc(CCNC(=O)c2cnccn2)cc1	–	–	·	53.3	–	–
CC1CCN(c2ccccc2NC(=S)NC(=O)c2ccco2)CC1	·	·	·	·	–	·
O=C(Nc1nc2c(s1)CCCC2)c1ccc(Br)s1	–	–	-4.4	–	–	–
O=C(CN1CCOCCOCCOCC1)Nc1ccccc1	–	–	·	–	–	–
Cc1ccc(S(=O)(=O)NCCCCCC(=O)N(C)C)cc1	–	–	-4.3	–	–	–
CCN(CC)c1cc2nc(C)n(Cc3ccccc3)c(=O)c2cc1NC(=O)C1CC1	·	·	·	·	–	·
CCn1c(COc2cccc(C)c2)nnc1SCC(=O)CC(=O)Nc1ccccc1OC	3.1	–	–	–	–	–
SMILES	CYP2C9 act	CYP2C19 act	D1 allo mod	CYP2C19 inh	hDAT+cocaine	CYP2C9 inhib
O=C(Nc1ccccc1Cl)N1CCn2c(nc3ccccc32)C1	–	–	·	52	–	–
CCN(CCNS(=O)(=O)c1ccc2c(c1)oc(=O)n2C)c1ccccc1	–	–	–	65.4	–	–
CN(C)c1ccc(NC(=O)CSc2nnc(-c3cccs3)n2Cc2ccco2)cc1	–	–	·	–	–	–
O=C(O)C1CCCN(S(=O)(=O)c2ccc(Cl)s2)C1 (stereo not drawn)	–	–	–	–	–	–
CCCCS(=O)CC(O)COc1ccc(C(C)(C)C)cc1 (stereo not drawn)	–	–	–	58	–	–
Cc1cc(NC(=O)C(C)(C)C)no1	–	–	–	–	–	–
Cc1cc(NC(=O)CCC(=O)N(CC(=O)NC2CCCC2)Cc2ccc(F)cc2)no1	–	–	–	–	–	–
COc1ccc(S(=O)(=O)N(CCc2ccccc2)CC(=O)O)cc1Cl	–	–	·	–	–	–
O=C(CCN1CCN(c2ccc(F)cc2)CC1)Nc1ccc(F)cc1	–	–	–	–	–	–
Cc1cccc(C)c1NC(=O)c1c(C)nn(-c2ccccc2)c1Cl	–	–	·	50.6	–	–
O=S(=O)(c1cccc(-c2nc3n(n2)Cc2ccccc2-3)c1)N1CCCCC1	–	–	·	–	–	–
Cc1cc(N)n2nc(-c3ccccc3)cc2n1	·	·	-3.43	·	·	·
CCOC(=O)c1ccc(S(=O)(=O)N2CCN(C)CC2)cc1	–	–	·	–	–	–
CCOc1ccccc1C(=O)Nc1ccccc1O	5.7	–	–	–	–	–
S=C(NCc1ccccc1)NCc1ccccc1	–	–	·	89.7	–	–
COC(=O)COc1ccc(S(=O)(=O)N2CCc3ccccc3C2)cc1C	2.1	–	·	79.3	–	–
O=C(CSc1ccccn1)N1CCN(c2ccccc2)CC1	–	–	–	99	–	–
CC(=O)c1ccc(OCC(O)CN2CCN(CCO)CC2)cc1 (stereo not drawn)	–	–	–	–	–	–
Cc1ccc(NC(=O)c2cc(NC(=O)c3ccco3)ccc2N2CCOCC2)cc1Cl	–	–	·	–	–	69.3
COc1ccc(Nc2nc3ccccc3nc2NS(=O)(=O)c2cccs2)cc1	–	–	·	–	–	88
C=CCc1c(C)nc(SCCC)[nH]c1=O	–	–	–	–	–	–
O=C(CCN1CCOCC1)NCC1COc2ccccc2O1 (stereo not drawn)	·	·	·	·	–	·
CCCNC(=S)N1CCC(c2nc3cc(C)c(C)cc3[nH]2)CC1	–	–	·	–	–	–
CCC1Oc2ccccc2N(CC(=O)Nc2ccc(OC)cc2OC)C1=O (stereo not drawn)	–	–	–	–	–	–
O=C(NCc1ccccc1)c1ccc(-c2ccc(F)cc2)o1	–	–	·	54.9	–	55.5
SMILES	CYP2C9 act	CYP2C19 act	D1 allo mod	CYP2C19 inh	hDAT+cocaine	CYP2C9 inhib
O=C(CSc1ncn[nH]1)Nc1ccc(Br)cc1F	–	–	–	82.0	–	–
Cc1nc(NCCCn2ccnc2)c2ccccc2n1	–	–	·	–	–	–
O=C(CCCSc1nc2ccccc2s1)NCc1ccco1	–	–	–	76	–	–
CCOc1ccc(CC(C(N)=O)C(N)=O)cc1CN(C)C	–	–	·	–	–	–
CCC(C)NC(=O)c1cc2cc3ccc(OC)cc3nc2s1 (stereo not drawn)	–	–	·	76	–	84
NC(=O)CC(NC(=O)c1ccccc1)c1ccc(NC2CCCCC2)c([N+](=O)[O-])c1 (stereo not drawn)	·	·	·	·	–	·

Screens (PubChem)
